Drawing on the OligoGym collection, this text covers sensor-assay potency score (higher = more potent) for 39 sequences.
Further: reference of the scale not given here.

The first experiment deals with CTLA4. The experiment is described as follows: pooled miR-30 sensor sort-seq; sequence = guide strand. Particulars: shRNA.
In the case of ATCAATTACATAAATCTGGGTT, the sensor-assay potency score (higher = more potent) is -0.149. Still for that read-out and setting: with TTTAGCAATTACATAAATCTGG the figure was 0.216; with TTGCTTTTCACATTCTGGCTCT, 0.296; with TTAGCAATTACATAAATCTGGG, -0.222.

For the sequence TACATGAGCTCCACCTTGCAGA, the sensor-assay potency score (higher = more potent) is -0.733. For TTGCTCAAAGAAACAGCTGTGA, the sensor-assay potency score (higher = more potent) was -0.0499.

Take TTTCACATTCTGGCTCTGTTGG: the sensor-assay potency score (higher = more potent) is -0.615. On the same count and under the same terms, with TTGCTTTGCAGAAGACAGGGAT the figure was 0.337; with TACTCACACACAAAGCTGGCGA, 0.197. In turn, TTTTGCTCAAAGAAACAGCTGT came in with a sensor-assay potency score (higher = more potent) of 0.613.

The target of the next experiment is CTNNAL1. Described as above. Particulars: shRNA.
TTTCTTGATGTTATTATCTGTT yielded a sensor-assay potency score (higher = more potent) of -0.648. On the same count and under the same terms, for TTCATTAAGACTGTGACTGATT the value was 0.0876; for TTGAACACTGGAAGTAAGCTTT, 0.00936; for TTCAGCAGCAGAAATTATCTGT, 0.229. Same read-out and setting: for TTCATTTCCAAATTGACTGAAT the value was 0.0043; for TTGTAACTGAGACCCATCCGTT, -0.457; for TCGACAGGTCTCAACAAGCTGC, -0.481. For TTATTTGTAACTGAGACCCATC, the sensor-assay potency score (higher = more potent) was -0.547.

Take TTGTTTTCTTGCTTTGAGCTTG: the sensor-assay potency score (higher = more potent) was found to be 0.085. For the sequence ATTTTGTCTATCTCCACTCAGA, the sensor-assay potency score (higher = more potent) was -0.843. Take TTGTCTTCGTAATACACTTGTC: the sensor-assay potency score (higher = more potent) is -0.611. Consider TAGTTGATGAATTAAATCCTGG, for which the sensor-assay potency score (higher = more potent) was -0.667.

A further experiment has as its target CTNNBIP1. The description is as above. Particulars: shRNA.
The sequence TGAATGTACATCTCCTCCGGAC came in with a sensor-assay potency score (higher = more potent) of -0.75. For TCTCCTCCGGACTCTTCCCGGG, the sensor-assay potency score (higher = more potent) was -0.954. As to TTGACCACCCCTGCATAGGTGC, the sensor-assay potency score (higher = more potent) is -1.01.

In turn, TCTGCTGAATGTACATCTCCTC registered a sensor-assay potency score (higher = more potent) of -0.574. TTCTGCTGAATGTACATCTCCT registered a sensor-assay potency score (higher = more potent) of -0.0119. In the case of TTGATATCAGCAGAACACCTGC, the sensor-assay potency score (higher = more potent) is -0.0972. In turn, TCGGACCTTCTGCTGAATGTAC returned a sensor-assay potency score (higher = more potent) of -1.3. Still for that read-out and setting: with CTGAATGTACATCTCCTCCGGA the figure was -0.773; with TGGCTGTCAGGTTTGATCCCAT, -0.741; with ATAGGTGCGCAGGAACTCCTCC, -0.215.

Turning to TGATCCCATCTTCCGCAGCATG, the sensor-assay potency score (higher = more potent) is -1.86. On to ATCTCCTCCGGACTCTTCCCGG, for which the sensor-assay potency score (higher = more potent) was -1.21.

The next experiment deals with CTNNBL1. Described as above. The note with it: shRNA.
As for TACTCCTTGATGATATGCCTGA, the sensor-assay potency score (higher = more potent) was -0.148.

In turn, TGAACTTCTCTGGATTGTCTGG had a sensor-assay potency score (higher = more potent) of -0.725.

TGTATTATCGTGTCCGAGCAAG registered a sensor-assay potency score (higher = more potent) of -1.35. TTGTCTGGAAACTTAATCCGCA: the sensor-assay potency score (higher = more potent) is -0.219. Consider AAGCACATCGATTCCATCCAGC, for which the sensor-assay potency score (higher = more potent) was -0.642.
